Measured values: publication PMC5540273 (PLoS ONE, 2017)

How the values were obtained:
Details in all cases: concentration: 1 μM, replicates: in singlicate; n = 1
[1] = tested on: EPHA4
[2] = tested on: EPHA5
[3] = tested on: EPHA6
[4] = tested on: EPHA7
[5] = tested on: EPHA8
[6] = tested on: EPHB1
[7] = tested on: EPHB2
[8] = tested on: EPHB3
[9] = tested on: EPHB4
[10] = tested on: EPHB6
[11] = tested on: ERBB2
[12] = tested on: ERBB3
[13] = tested on: ERBB4
[14] = tested on: T1, ERK1
T1 construct: gene MAPK3

[15] = tested on: T2, ERK2
T2 construct: gene MAPK1

[16] = tested on: T3, ERK3
T3 construct: gene MAPK6

[17] = tested on: T4, ERK4
T4 construct: gene MAPK4

[18] = tested on: T5, ERK5
T5 construct: gene MAPK7

[19] = tested on: T6, ERK8
T6 construct: gene MAPK15

[20] = tested on: ERN1
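Also: KINOMEscan kinase panel screen.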

With `COc1ccc(Nc2nccc(-c3cccc(NC(=O)c4cc5cc(F)ccc5[nH]4)c3)n2)cc1` [GSK1229782] the “%Inh” value [1] was 6%, the “%Inh” value [2] was 0% and the “%Inh” value [3] was 11%. For the same compound, the “%Inh” value [4] was 10%, the “%Inh” value [5] was 26% and the “%Inh” value [6] was 32%. The “%Inh” value [7] was 14%, the “%Inh” value [8] was 25% and the “%Inh” value [9] was 32%. For the same compound, the “%Inh” value [10] was 25%, the “%Inh” value [11] was 58% and the “%Inh” value [12] was 29%. For the same compound, the “%Inh” value [13] was 34%, the “%Inh” value [14] was 13% and the “%Inh” value [15] was 17%. The “%Inh” value [16] was 17%, the “%Inh” value [17] was 24% and the “%Inh” value [18] was 28%. For the same compound, the “%Inh” value [19] was 0% and the “%Inh” value [20] was 2%.
For `CS(=O)(=O)c1ccc(-c2c(-c3ncn[nH]3)sc(N3CCOCC3)c2C#N)cc1`, the “%Inh” value [1] was 27%, the “%Inh” value [2] was 27% and the “%Inh” value [3] was 32%. The “%Inh” value [4] was 0%, the “%Inh” value [5] was 0% and the “%Inh” value [6] was 6%. For the same compound, the “%Inh” value [7] was 0%, the “%Inh” value [8] was 36% and the “%Inh” value [9] was 42%. The “%Inh” value [10] was 17%, the “%Inh” value [11] was 41% and the “%Inh” value [12] was 13%. The “%Inh” value [13] was 12%, the “%Inh” value [14] was 0% and the “%Inh” value [15] was 37%. The “%Inh” value [16] was 25%, the “%Inh” value [17] was 12% and the “%Inh” value [18] was 0%. For the same compound, the “%Inh” value [19] was 10% and the “%Inh” value [20] was 21%.
With `Cn1cncc1-c1ccc2ncnc(Nc3ccc(OCc4ccccc4)cc3)c2c1` [GW320571] the “%Inh” value [1] was 13%, the “%Inh” value [2] was 2% and the “%Inh” value [3] was 19%. For the same compound, the “%Inh” value [4] was 1%, the “%Inh” value [5] was 12% and the “%Inh” value [6] was 6%. For the same compound, the “%Inh” value [7] was 0%, the “%Inh” value [8] was 23% and the “%Inh” value [9] was 8%. For the same compound, the “%Inh” value [10] was 3%, the “%Inh” value [11] was 99.4% and the “%Inh” value [12] was 43%. The “%Inh” value [13] was 61%, the “%Inh” value [14] was 13% and the “%Inh” value [15] was 10%. For the same compound, the “%Inh” value [16] was 0%, the “%Inh” value [17] was 0% and the “%Inh” value [18] was 0%. The “%Inh” value [19] was 25% and the “%Inh” value [20] was 0%.
With `NC(=O)c1nnc2ccccc2c1N` the “%Inh” value [1] was 1%, the “%Inh” value [2] was 10% and the “%Inh” value [3] was 0%. For the same compound, the “%Inh” value [4] was 0%, the “%Inh” value [5] was 0% and the “%Inh” value [6] was 0%. The “%Inh” value [7] was 13%, the “%Inh” value [8] was 0% and the “%Inh” value [9] was 19%. The “%Inh” value [10] was 9%, the “%Inh” value [11] was 22% and the “%Inh” value [12] was 45%. For the same compound, the “%Inh” value [13] was 4%, the “%Inh” value [14] was 0% and the “%Inh” value [15] was 18%. For the same compound, the “%Inh” value [16] was 0%, the “%Inh” value [17] was 2% and the “%Inh” value [18] was 5%. The “%Inh” value [19] was 0% and the “%Inh” value [20] was 22%.
With `CCn1c(-c2cccnc2O)nc2cnccc21` [SB-736715] the “%Inh” value [1] was 0%, the “%Inh” value [2] was 0% and the “%Inh” value [3] was 0%. The “%Inh” value [4] was 0%, the “%Inh” value [5] was 0% and the “%Inh” value [6] was 0%. The “%Inh” value [7] was 6%, the “%Inh” value [8] was 0% and the “%Inh” value [9] was 0%. For the same compound, the “%Inh” value [10] was 0%, the “%Inh” value [11] was 9% and the “%Inh” value [12] was 0%. For the same compound, the “%Inh” value [13] was 25%, the “%Inh” value [14] was 0% and the “%Inh” value [15] was 0%. For the same compound, the “%Inh” value [16] was 0%, the “%Inh” value [17] was 0% and the “%Inh” value [18] was 0%. For the same compound, the “%Inh” value [19] was 0% and the “%Inh” value [20] was 0%.
For `COC(=O)c1c(-c2ccccc2)c2cc(OC)ccc2c(=O)n1Cc1ccccc1`, the “%Inh” value [1] was 35%, the “%Inh” value [2] was 1% and the “%Inh” value [3] was 43%. For the same compound, the “%Inh” value [4] was 0%, the “%Inh” value [5] was 1% and the “%Inh” value [6] was 0%. The “%Inh” value [7] was 23%, the “%Inh” value [8] was 35% and the “%Inh” value [9] was 27%. The “%Inh” value [10] was 0%, the “%Inh” value [11] was 9% and the “%Inh” value [12] was 11%. For the same compound, the “%Inh” value [13] was 0%, the “%Inh” value [14] was 0% and the “%Inh” value [15] was 17%. For the same compound, the “%Inh” value [16] was 0%, the “%Inh” value [17] was 14% and the “%Inh” value [18] was 13%. The “%Inh” value [19] was 0% and the “%Inh” value [20] was 17%.
For `Clc1cc(Cl)cc(Nc2ccnc(Nc3cc(Cl)cc(Cl)c3)n2)c1` [GSK175726], the “%Inh” value [1] was 8%, the “%Inh” value [2] was 0% and the “%Inh” value [3] was 13%. For the same compound, the “%Inh” value [4] was 8%, the “%Inh” value [5] was 17% and the “%Inh” value [6] was 1%. The “%Inh” value [7] was 19%, the “%Inh” value [8] was 10% and the “%Inh” value [9] was 28%. The “%Inh” value [10] was 19%, the “%Inh” value [11] was 22% and the “%Inh” value [12] was 0%. For the same compound, the “%Inh” value [13] was 36%, the “%Inh” value [14] was 0% and the “%Inh” value [15] was 0%. For the same compound, the “%Inh” value [16] was 14%, the “%Inh” value [17] was 20% and the “%Inh” value [18] was 0%. For the same compound, the “%Inh” value [19] was 0% and the “%Inh” value [20] was 13%.
`CC(C)(C)c1ccc(C(=O)Nc2cn3cc(-c4cccnc4)ccc3n2)cc1` was tested, and the “%Inh” value [1] was 25%, the “%Inh” value [2] was 13% and the “%Inh” value [3] was 29%. The “%Inh” value [4] was 4%, the “%Inh” value [5] was 8% and the “%Inh” value [6] was 19%. The “%Inh” value [7] was 4%, the “%Inh” value [8] was 26% and the “%Inh” value [9] was 16%. For the same compound, the “%Inh” value [10] was 28%, the “%Inh” value [11] was 34% and the “%Inh” value [12] was 0%. For the same compound, the “%Inh” value [13] was 1%, the “%Inh” value [14] was 0% and the “%Inh” value [15] was 18%. For the same compound, the “%Inh” value [16] was 14%, the “%Inh” value [17] was 23% and the “%Inh” value [18] was 20%. For the same compound, the “%Inh” value [19] was 16% and the “%Inh” value [20] was 12%.
For `Cl.NC(=O)c1cccc(Nc2nccc(Nc3ccc(Oc4cccc(Cl)c4)c(Cl)c3)n2)c1` [GW659008], the “%Inh” value [1] was 3%, the “%Inh” value [2] was 0% and the “%Inh” value [3] was 0%. For the same compound, the “%Inh” value [4] was 3%, the “%Inh” value [5] was 19% and the “%Inh” value [6] was 0%. For the same compound, the “%Inh” value [7] was 0%, the “%Inh” value [8] was 0% and the “%Inh” value [9] was 16%. For the same compound, the “%Inh” value [10] was 68%, the “%Inh” value [11] was 79% and the “%Inh” value [12] was 82%. For the same compound, the “%Inh” value [13] was 55%, the “%Inh” value [14] was 3% and the “%Inh” value [15] was 0%. For the same compound, the “%Inh” value [16] was 15%, the “%Inh” value [17] was 0% and the “%Inh” value [18] was 61%. For the same compound, the “%Inh” value [19] was 0% and the “%Inh” value [20] was 19%.
In the case of `Cc1csc(-c2nc(Nc3ccncc3)c3ccccc3n2)n1` [GW869640], the “%Inh” value [1] is reported as 8%, the “%Inh” value [2] is reported as 13% and the “%Inh” value [3] is reported as 6%. The “%Inh” value [4] was 6%, the “%Inh” value [5] was 5% and the “%Inh” value [6] was 7%. For the same compound, the “%Inh” value [7] was 0%, the “%Inh” value [8] was 9% and the “%Inh” value [9] was 0%. For the same compound, the “%Inh” value [10] was 28%, the “%Inh” value [11] was 36% and the “%Inh” value [12] was 40%. For the same compound, the “%Inh” value [13] was 0%, the “%Inh” value [14] was 13% and the “%Inh” value [15] was 17%. For the same compound, the “%Inh” value [16] was 4%, the “%Inh” value [17] was 0% and the “%Inh” value [18] was 0%. For the same compound, the “%Inh” value [19] was 32% and the “%Inh” value [20] was 27%.
